Screens: PubChem, National Center for Advancing Translational Sciences (NCATS)
JMJD2E inh: qHTS Assay for Inhibitors of Human Jumonji Domain Containing 2E (JMJD2E); Lysine-specific demethylase 4E (Homo sapiens), B2RXH2; JMJD2E catalytic domain, FDH-coupled NADH fluorescence (FDH is formaldehyde dehydrogenase); Potency, µM (highest dose often 57.1 µM), for inactives: at the top dose activity change, negative = inhibition, usual class: inhibitors; 1.6% of 230,000 active; active means well fitted inhibition curve with a large enough effect, not every such curve was filed as active; inconclusive means small, poorly fitted or top-dose-only effect, or another doubt; inactive means no such curve, though single readings can be large or run the other way;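 further: potency means the concentration at half of the fitted maximal effect; 0% = wells with enzyme and -100% = buffer wells without enzyme; nearly all actives have a fitted effect of over 50% in size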
Target sequence (B2RXH2 1-337 limits assumed): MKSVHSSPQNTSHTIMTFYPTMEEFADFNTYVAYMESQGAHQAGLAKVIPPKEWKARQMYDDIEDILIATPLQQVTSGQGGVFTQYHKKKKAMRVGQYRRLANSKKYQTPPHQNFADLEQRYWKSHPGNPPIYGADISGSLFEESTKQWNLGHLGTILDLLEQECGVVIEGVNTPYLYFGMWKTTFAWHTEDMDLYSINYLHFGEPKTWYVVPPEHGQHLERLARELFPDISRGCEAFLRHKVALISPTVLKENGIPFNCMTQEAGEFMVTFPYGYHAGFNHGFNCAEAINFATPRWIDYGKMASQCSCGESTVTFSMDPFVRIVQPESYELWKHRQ
Tau fibril ThT: qHTS for Inhibitors of Tau Fibril Formation, Thioflavin T Binding; Microtubule-associated protein tau (Homo sapiens), P10636; recombinant tau K18 P301L, heparin-induced fibrillization, ThT fluorescence; Potency, µM (titrated, usually from 57.4 µM), without a hit: at the highest dose activity, negative = inhibition, hits mostly inhibitors; 2.1% of 270,000 active; further: potency means the concentration at half of the fitted maximal effect; on the % scale 0 is the no-effect control and ±100 the full control effect; nearly all actives have a fitted effect of over 55% in size
Target sequence (P10636 561-689 P618L limits assumed): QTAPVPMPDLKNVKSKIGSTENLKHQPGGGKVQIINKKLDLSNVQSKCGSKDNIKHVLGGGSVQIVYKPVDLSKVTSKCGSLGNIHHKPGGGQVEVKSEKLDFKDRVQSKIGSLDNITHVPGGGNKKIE
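Fibril formation assay: tau K18 P301L at 15 uM with trace Alexa 594 label, heparin inducer 20 uM, pH 7 sodium acetate buffer, 37 C for 6 hr; endpoint ThT signal.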
Tau fibril FP: qHTS for Inhibitors of Tau Fibril Formation, Fluorescence Polarization | Microtubule-associated protein tau (Homo sapiens), P10636 | Potency, µM (doses to about 57.7 µM), without a hit: at the top dose activity, negative = inhibition, actives largely listed as inhibitors | K18 P301L tau heparin fibrillization, Alexa594 FP, 6 h | 0.39% of 280,000 active; further: potency means the concentration at half of the fitted maximal effect; on the % scale 0 is the no-effect control and ±100 the full control effect; nearly all actives have a fitted effect of over 55% in size
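Human tau K18 […] P301L fragment, 15 uM unlabeled plus 0.24 uM Alexa 594-labeled tau (final), with compound and 20 uM heparin in 100 mM sodium acetate pH 7; 6 hr at 37 C, then Alexa 594 FP read.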
Sfp PPTase inh: qHTS Assay for Inhibitors of Bacillus subtilis Sfp phosphopantetheinyl transferase (PPTase); Potency, µM, for inactives: largest response in the series, negative = inhibition, usual class: inhibitors; 4'-phosphopantetheinyl transferase ffp (Bacillus subtilis), Q9F4F7; AID 1490, 2009; Biochemical Sfp PPTase activity, qHTS; 3.5% of 310,000 active;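 further: the enzyme is Sfp with the accession as filed and its product quenches rhodamine fluorescence; potency means the concentration at half of the fitted maximal effect; 0% = enzyme reaction without inhibitor and -100% = no enzyme wells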
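Compounds were incubated with enzyme (final 15 nM) for 15 min at room temperature before substrate addition started the reaction. Fluorescence at 525 nm excitation, 598 nm emission was recorded immediately and after 30 minutes.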
FBPA coupling cs: qHTS Assay for Inhibitors of Fructose-1,6-bisphosphate Aldolase from Giardia Lamblia: Coupling assay counterscreen | coupling enzyme system counterscreen, AmpLite Red fluorescence | activity change, negative = inhibition, % at 58.2 µM, hits read low | 0.67% of 290,000 active | AID 2472, 2010; in the data active means activity change below about -30%; further: on the % scale 0 is the no-effect control and ±100 the full control effect
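Coupling enzymes only (glyceraldehyde-3-phosphate) + compound, at 57.5 uM final, 10 min RT; add substrate/coupling/AmpLite Red mix, 20 min RT; fluorescence ex 525/em 598 nm. Actives flag coupling-system interference.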
Tau fluor cs: Counterscreen qHTS for Inhibitors of Tau Fibril Formation, Fluorescence Polarization; tau K18 P301L Alexa594 fluorescence, heparin fibrillization; Potency, µM (titrated, usually from 57.7 µM), without a hit: at the highest dose activity change, negative = decrease; 0.93% of 280,000 active; further: potency means the concentration at half of the fitted maximal effect; on the % scale 0 is the no-effect control and ±100 the full control effect; nearly all actives have a fitted effect of over 55% in size
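Human K18 P301L tau (15 uM unlabeled plus 0.24 uM Alexa 594-labeled, final) in 100 mM sodium acetate pH 7 was mixed with compound and 20 uM heparin and incubated 6 hr at 37 C.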
Tau fibril TEM: Transmission Electron Microscopy Assay for Inhibitors of Tau Fibrillization; shares compounds with Tau fibril ThT; AID 1719, 2009; 70% of 45 active; fibril grade (0 = clumped fibrils, 4 = only tiny pieces) (no concentration beside the values); recombinant tau K18 P301L fibrillization, TEM grading; stronger effect = higher value;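 active means compounds whose electron micrographs showed tau fibrils broken into shorter filaments or fragments, graded high on fibril breakup; inconclusive means micrographs gave an unclear fibril picture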
tau sediment: Sedimentation Assay for Inhibitors of Tau Fibrillization; recombinant tau K18 P301L (four-repeat tau fragment), sedimentation SDS-PAGE densitometry; 50% of 110 active; inhibition, % at 100 µM; shares compounds with Tau fibril ThT; AID 1720, 2009; in the data active means inhibition above about 40%; inconclusive means no clear call, values can overlap the other calls; inactive means below about 18%
Numbers without * were called inactive; ? = inconclusive; . = no result given; ! = a repeat was not active; [ ] = remark or other dose. Only some compounds are listed: those with a hit (about 5.3% of all), similar ones and a draw of the others. Unless noted, the call rests on the fitted dose curve; in most records, active means well fitted curve in the direction sought with a large enough effect; inconclusive means small, poorly fitted or top-dose-only effect, or another doubt; inactive means no such curve, though single readings can be large; an effect the other way counts as inactive or inconclusive.

SMILES	JMJD2E inh	Tau fibril ThT	Tau fibril FP	Sfp PPTase inh	FBPA coupling cs	Tau fluor cs	others
COC(=O)C1=CO[C@@H](C)[C@@H]2CN3CC[C@]4(C(=O)Nc5c4ccc(OC)c5OC)[C@H]3C[C@H]12	-4%	-5%	-5%	2%	3	-8%
CCC(C)NC(=O)c1c(N)n(Cc2ccc3c(c2)OCO3)c2nc3ccccc3nc12 (stereo not given)	?	20µM*	?	-7%	-37*	?
O=C(N=Nc1c(O)[nH]c(=O)[nH]c1=O)C1COc2ccccc2O1 (stereo not given)	-27%	28µM*	?	?	-29	-11%
C=CCn1c(O)c(/C(CC)=N/NC(=S)Nc2ccccc2)c(=O)[nH]c1=O	?	?	7%	22µM*	-2	-28%
Nc1c([N+](=O)[O-])ccc(Oc2ccccc2)c1Cl	.	.	.	-18%	-7	.
C[C@@H]1OC(=O)[C@H]2C[C@H]3CCCC[C@@H]3[C@@H](/C=C/[C@H]3CCC[C@H](C)N3C)[C@@H]12	.	-4%	-3%	29%	.	-8%
O=[N+]([O-])C(Br)(CO)CO	.	.	.	8.9µM*	.	.
Cc1ccc(C(=O)n2c(N)nc3ccccc32)cc1	35µM*	9%	-6%	10%	-1	-2%
COC(=O)[C@@H]1C[C@@]2(O)[C@@H](O)[C@@H](O)[C@@H](O)C[C@H]2N1Cc1cccnc1	-4%	0%	0%	39%	0	2%
CCC(C)C(=O)OC1C2CC3=C4CC(=O)OC(c5ccoc5)[C@]4(C)CCC3[C@@](C)(C2=O)C(CC(=O)OC)C1(C)C (stereo not given in full)	-3%	?	?	17%	-2	-18%
COc1ccc(Nc2nc(N)nc(CSc3nc4ccccc4s3)n2)cc1	.	?	-1%	.	.	16µM*[quencher]
N[C@]1(C(=O)O)CC[C@@H](C(=O)O)C1 (racemic)	.	5%	0%	56µM*!	.	0%
Cc1ccc(N2C(=O)NC(=O)/C(=C/C=C/c3ccco3)C2=O)cc1	-22%	14µM*	?	50µM*	2	-12%
N#CSCC(=O)N1c2ccccc2CCc2ccccc21	-3%	14µM*	?	-21%	1	-19%
C=C(C)C1CCC(C)=CC1c1c(O)cc(O)cc1CCCCC (stereo not given)	.	?	8%	-1%	-7	28µM*[quencher]
CC1=NN(c2ccccc2)C(=O)C1/C=C1\C(=O)NC(=O)N(c2cc(C)cc(C)c2)C1=O (stereo not given)	-2%	0%	1%	-18%	19	0%
CCCOc1ccc2[nH]cc(C3=CCNCC3)c2n1	?	?	14%	?	-12	-22%
CN1C(=O)C(=Cc2ccccc2Oc2ccc(Cl)c(F)c2)C(=O)N(C)C1=O	-1%	?	0%	56µM*	11	-4%
CC(N)[C@H](O)c1ccc(O)c(O)c1 (stereo not given in full)	5.6µM*	3.5µM*	?	.	.	?	Tau fibril TEM=2*;tau sediment=70*
Cc1cccc(N2C(=O)NC(=O)/C(=C\c3cc(C)n(-c4sc5c(c4C#N)CCCC5)c3C)C2=O)c1C	7%	?	?	35µM*	1	-17%
CCOc1ccc(N2C(=O)NC(=O)/C(=C/c3cnc(SC)nc3)C2=O)cc1	35µM*	?	?	28µM*	5	-27%
Cn1cnc([N+](=O)[O-])c1Sc1ccc([N+](=O)[O-])cc1	0%	?	-1%	56µM*	0	-19%
CCC1CN2CCC1CC2C(O)c1ccnc2ccc(OC)cc12 (stereo not given)	?	-4%	1%	14%	3	-4%
CCN(CC)C(=O)N[C@H]1C=C2c3cccc4[nH]cc(c34)C[C@@H]2N(C)C1	?	.	.	4%	-10	.
CC1(C)CC(=O)C2=C(C1)OC(N)=C([N+](=O)[O-])C2c1ccc(C#N)s1 (stereo not given)	-28%	8.9µM*	?	35µM*	-5	?
SMILES	JMJD2E inh	Tau fibril ThT	Tau fibril FP	Sfp PPTase inh	FBPA coupling cs	Tau fluor cs	others
CCCCCCN1CCN(c2ccc(Cl)cc2)CC1	?	-13%	9%	-23%	-2	-6%
Cn1c(O)c(/C=C/C=Nc2ccccc2)c(=O)n(C)c1=S	4%	?	?	-11%	3	6.3µM*[fluorescent]
O=C(CNC(=O)OCc1ccccc1)Nc1ccc(Br)cc1C(=O)c1ccccc1Cl	-17%	-6%	-1%	28µM*	-2	-14%
CC1=NN(c2ccccc2)C(=O)C1/C=C1\C(=O)NC(=O)N(c2ccc(C)c(C)c2)C1=O (stereo not given)	0%	11µM*	3%	-20%	15	-23%
COCCNC(=O)c1c(NC(=O)c2ccco2)n(Cc2ccccc2)c2nc3ccccc3nc12	?	14µM*	?	22µM*	-33*	?
CN1C(=O)C(=Cc2sc(=O)n(-c3ccccc3)c2N2CCCCC2)C(=O)N(C)C1=O	-4%	25µM*	-16%	-11%	-7	-16%
CCS(=O)(=O)C(C)(C)S(=O)(=O)CC	.	.	.	14%	.	.
CCOP(=S)(OCC)O/N=C(\C#N)c1ccccc1Cl	.	.	.	?	0	.
